# Assay outcomes (PubChem BioAssay)
# Hits are enriched below; roughly 1.5% of the tested compounds scored in any of these assays.
# EBV gp42 block: EBV gp42 inhibition; Q1HVG2; AID 1085; inhibition, % (tested at 21.74 µM); hit rate 0.42% among 220,000; Fluorescence polarization binding assay, mP read-out; in the data active = inhibition above about 50%
# Target sequence (Q1HVG2 whole entry, looked up): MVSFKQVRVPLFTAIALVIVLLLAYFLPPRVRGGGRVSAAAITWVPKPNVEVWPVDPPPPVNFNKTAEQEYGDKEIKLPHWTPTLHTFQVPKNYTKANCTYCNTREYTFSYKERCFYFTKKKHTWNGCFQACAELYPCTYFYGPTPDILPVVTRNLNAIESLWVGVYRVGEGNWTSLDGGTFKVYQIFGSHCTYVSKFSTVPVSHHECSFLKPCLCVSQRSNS
# eLon inh: inhibitors of E. coli Lon protease; P0A9M0; purified E. coli Lon protease, fluorescence polarization; inhibition, % at 7.94 µM; hit rate 0.42% among 360,000; AID 602123; in the data active = inhibition above about 13%, passing the limit was not always enough;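 also: 0% = enzyme with probe and DMSO and 100% = no enzyme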
# MEX-5 binding: C. elegans MEX-5 TCR-2 RNA binding activity; MEX-5/FITC-TCR2 RNA binding, fluorescence polarization; stronger effect = lower value; activity score (negative = inhibition of binding), % at 10 µM; hit rate 0.38% among 300,000;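 active = inhibition past about -25% in most replicates, and total fluorescence under double the plate's negative control median, limit read from the data; inconclusive = replicates evenly split on the limit, or fluorescence at least double controls; inactive = too little inhibition in most replicates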;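 also: 0% = DMSO and -100% = 5 µM competing unlabeled TCR2 RNA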
# Bcl-xL primary: blocks human Bcl-xL binding to Bim BH3 peptide. GST-Bcl-xL / FITC-Bim BH3 peptide fluorescence polarization. inhibition, % at 10.9 µM. hit rate 0.7% among 320,000. Q07817;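 active = inhibition above the mean of all tested compounds plus 3 SD, cutoff set per campaign, cut at about 30% in these data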;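 also: 0% = DMSO wells and 100% = unlabeled Bim-BH3 peptide competitor; inhibitors lower millipolarization by displacing the labeled peptide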
# MCL1 BIM primary: MCL1-BIM-BH3 interaction inhibition (human); Q07820; GST-MCL1 / FITC-Bim-BH3 fluorescence polarization; inhibition, % at 10.9 µM; hit rate 0.68% among 320,000; AID 2057;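 active = inhibition above the mean inhibition of all tested compounds plus 3 SD, set per campaign, cut at about 40% in these data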;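 also: 0% = DMSO wells and 100% = unlabeled Bim-BH3 peptide control; higher means more loss of mP so more displacement of Bim peptide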
# Target sequence (Q07820 whole entry, looked up): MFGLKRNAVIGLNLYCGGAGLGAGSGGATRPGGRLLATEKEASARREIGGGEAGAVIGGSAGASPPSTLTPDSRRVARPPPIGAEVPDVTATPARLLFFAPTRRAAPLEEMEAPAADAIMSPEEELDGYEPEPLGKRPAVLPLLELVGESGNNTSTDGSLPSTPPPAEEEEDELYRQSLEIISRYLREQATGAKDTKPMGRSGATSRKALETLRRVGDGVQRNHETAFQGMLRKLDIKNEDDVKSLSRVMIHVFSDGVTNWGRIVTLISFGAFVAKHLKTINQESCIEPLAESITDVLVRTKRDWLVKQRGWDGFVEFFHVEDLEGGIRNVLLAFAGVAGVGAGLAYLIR
# GLD-1 RNA inh: GLD-1-TGE RNA interaction inhibition (C. elegans); inhibition, % at 5.96 µM; purified GLD-1 + fluorescein TGE RNA, fluorescence polarization; AID 2280; hit rate 0.44% among 320,000;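 active = percent inhibition above a per-plate cutoff, the plate mean of test compounds plus 3 SD, cut at about 30% in these data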;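 also: 0% = DMSO wells with GLD-1 and probe and 100% = wells lacking GLD-1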
# BCLXL inh confirm: Bcl-xL (human) inhibition, MCL1 counter-screen confirmation | AID 2166 | hit rate 54% among 1,700 | shares compounds with MCL1 BIM primary | inhibition, % at 10.9 µM | GST-Bcl-xL / FITC-Bim BH3 peptide FP binding;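 active = inhibition above a cutoff equal to the mean inhibition of all tested compounds plus 3 SD, cut at about 30% in these data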;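 also: 0% = DMSO wells and 100% = unlabeled Bim BH3 control peptide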
# MCL1 inh confirm: MCL1-BIM-BH3 interaction inhibition, confirmation; inhibition, % at 10.9 µM; hit rate 61% among 1,700; shares compounds with MCL1 BIM primary; GST-MCL1 / FITC-Bim-BH3 fluorescence polarization; AID 2168;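 active = inhibition above the average of all tested compounds plus 3 SD, cut at about 40% in these data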;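 also: 0% = DMSO wells and 100% = unlabeled Bim-BH3 control peptide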
# * = called active by the depositor; ? = inconclusive; nt = not tested or not shown; + = active, no number.
SMILES,EBV gp42 block,eLon inh,MEX-5 binding,Bcl-xL primary,MCL1 BIM primary,GLD-1 RNA inh,BCLXL inh confirm,MCL1 inh confirm
c1ccc(-c2nnc(CN3CCCc4ccccc43)o2)cc1,-2,-18,-6,65*,72*,-4,46*,68*
C[C@H](NC(=O)C1CC(=O)N(c2ccc3c(c2)OCO3)C1)C(=O)NC1CCCC1 (stereo not given in full),nt,-5,-2,5,1,-3,nt,nt
Oc1ccc(/C=N/Nc2cc(N3CCCC3)nc(N3CCCC3)n2)cc1O,-8,0,-3,18,48*,12,15,14
COc1ccc(NC(=O)/C=C/c2ccc(Br)o2)cn1,22,-6,-1,15,9,4,nt,nt
CN1CCN(S(=O)(=O)c2cccc(C(=O)NC3CCCc4ccccc43)c2)CC1 (stereo not given),-5,-5,-1,2,-4,-6,nt,nt
O=C(O)C1Sc2[nH]c(=O)sc2C2c3ccc(O)cc3OC(=O)C12 (stereo not given),41,-28,?,67*,82*,73*,46*,49*
CCOC(=O)Cn1nc(C)c(NC(=O)COc2ccc(C)c(C)c2)c1C,-20,-12,-1,5,4,6,nt,nt
CCc1cc(=O)oc2cc(C)c(CN3CCCC3)c(O)c12,10,-1,-1,33*,72*,14,52*,88*
CCN(CC)CCCNc1nc2cc(OC)c(OC)cc2c2nc(-c3ccccc3)nn12,-14,4,5,2,3,5,nt,nt
O=c1[nH]cnc2c1N=C(c1cccc([N+](=O)[O-])c1)CC(c1ccccc1)N2 (stereo not given),12,7,0,5,0,2,nt,nt
COc1ccccc1C(NC(=O)C1CCCCC1)c1c(O)ccc2ccccc12 (stereo not given),-9,-6,3,-1,4,-2,nt,nt
CC(=O)OC[C@H]1O[C@@H](O/N=C/[C@@H](C)[C@H](OCc2ccccc2)C(C)C)[C@H](OC(C)=O)[C@@H](OC(C)=O)[C@@H]1OC(C)=O,-12,nt,2,-5,-16,-8,nt,nt
O=C1CC(/C=C/c2ccco2)=Nc2ccccc2N1,7,-7,-7,50*,60*,16,32*,45*
COc1cc(/C=C2\SC(=S)N(c3cccnc3)C2=O)ccc1O,15,-19,0,12,60*,-16,21,44*
CC(=O)Nc1ccccc1-c1ccc(C)o1,-3,1,1,1,-7,0,nt,nt
COc1ccccc1N(CC(=O)NC1CCCC1)C(=O)c1csnn1,4,5,1,3,69*,-3,7,3
COCc1ccc(C(=O)NC2CCSc3ccccc32)cc1 (stereo not given),nt,-3,-1,4,0,3,nt,nt
COc1ccc(C(=O)N=c2sc3ccccc3n2C)cc1,-7,6,-1,-1,0,2,nt,nt
NC(=O)[C@@H]1CCCN1Cc1c(C(=O)N2CCN(C3CCCCC3)CC2)nc2ccccn12,nt,-3,-3,25,20,13,nt,nt
CCN1CCN(Cc2ccc(NC(=O)c3ccc(C)c(NC(=O)c4ccno4)c3)cc2C(F)(F)F)CC1,-22,4,3,4,3,-3,nt,nt
O=C(O)c1cc(-c2ccc(/C=C3\NC(=O)N(c4ccc(Cl)cc4)C3=O)o2)ccc1Cl,11,-13,?,29,72*,4,32*,55*
C=CC[C@@H](CC(=O)N(CCO)Cc1ccccc1)C(=O)N[C@@H](COC(=O)[C@H](CC=C)CC(=O)OC(C)(C)C)Cc1c[nH]c2ccccc12,nt,-4,nt,nt,nt,2,nt,nt
Brc1ccc(C2=Nc3cccc4cccc(c34)N2)o1,-11,-7,-1,20,41*,0,8,14
COc1ccc(NC(=O)c2cc3ccccc3o2)cn1,nt,-1,4,3,7,0,nt,nt
Cc1ccc(CSc2nnc3nc(C)cc(C)n23)cc1,-9,5,1,0,7,-2,nt,nt
SMILES,EBV gp42 block,eLon inh,MEX-5 binding,Bcl-xL primary,MCL1 BIM primary,GLD-1 RNA inh,BCLXL inh confirm,MCL1 inh confirm
CC1CCCN(CC(O)COc2ccc(S(=O)(=O)N3CCCC3)cc2[N+](=O)[O-])C1 (stereo not given),nt,-12,nt,7,54*,-1,6,3
COC(=O)C1=C(C)N(CCCC(=O)O)C(=O)NC1c1cc2c(cc1[N+](=O)[O-])OCO2 (stereo not given),-14,13,-15,54*,52*,27,6,2
Cc1nc2c3ccccc3nc(NNC(=O)CCC(=O)NC3CCCC3)n2n1,-2,3,-2,3,13,2,nt,nt
O=C(NC(c1ccc(F)cc1)c1ccc2ccccc2n1)C1CCN(Cc2ccc3ccccc3n2)CC1 (stereo not given),nt,-19,nt,nt,nt,nt,nt,nt
CC(=O)Nc1ccc(S(=O)(=O)NCCNc2ccccc2[N+](=O)[O-])cc1,-5,9,-2,4,2,4,nt,nt
Cc1cc(C)n(-c2nc3ccccc3nc2Nc2ccc3[nH]c(=O)[nH]c3c2)n1,-15,-7,-3,79*,54*,65*,43*,36
CC1CCN(C(=O)Cn2nnc(-c3ccccc3)n2)CC1,nt,-17,2,10,45*,7,-25,-51
CN(C)c1ccc(NC2=C(Cl)C(=O)c3ccccc3C2=O)cc1,-1,-5,-3,28,41*,4,32*,37
CCCn1c2ccccc2c2cnn(CC(=O)NCCN(C)C)c(=O)c21,nt,2,0,nt,nt,nt,nt,nt
Cc1ccnc2nc(C(=O)NCc3cccs3)nn12,-11,3,2,8,-1,0,nt,nt
O=C(COC(=O)c1ccc(O)cc1O)NC12CC3CC(CC(C3)C1)C2,nt,0,nt,139*,158*,100*,11,16
O=c1sc(N2CCN(c3ccc(F)cc3)CC2)nc2ccsc12,-30,-3,4,1,0,2,nt,nt
Cn1c(=O)[nH]c2cc(Cl)cnc21,63*,5,-32*,65*,73*,44*,59*,69*
Cc1ccc(OCC(=O)c2c(N)n(C)c(=O)n(C)c2=O)c([N+](=O)[O-])n1,nt,5,nt,36*,72*,14,23,59*
Cc1ccc(-c2nn(CC(=O)Nc3cccnc3)c(=O)c3ccccc23)cc1,-12,-9,0,4,6,7,nt,nt
CC(Cc1c[nH]c2ccccc12)C(=O)N1CCN(c2ccccc2F)CC1 (stereo not given),nt,-7,0,5,5,7,nt,nt
c1coc(CNc2c3c(nc4ccccc24)CCC3)c1,9,-12,-14,65*,62*,-102,15,10
